This is a sample that favours compounds with a hit; in the whole collection about 0.78% have one here.
RGS7-Gao = RGS7-Galphao binding modulators, primary screen, biochemical, multiplexed bead flow cytometry; Guanine nucleotide-binding protein G(o) subunit alpha (Homo sapiens), P09471; actives lie on both sides; binding response (% of control), % at 10 µM; 220,000 compounds, 0.35% hits; in the data active = binding response below about 49% or above about 150%; inconclusive = no clear call, values can overlap the other calls; inactive = in between;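 note: fluorescent Galphao held in activated GDP-AlF4 state binding bead-coupled RGS7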
RGS8-Gao = RGS8-Galphao binding modulators, primary screen, biochemical, multiplexed bead flow cytometry; AID 1423, 2008; 220,000 compounds, 0.34% hits; response (percent of control binding), % at 10 µM; actives lie on both sides; in the data active = response below about 60% or above about 140%; inactive = in between;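 note: Galphao activated as the GDP aluminium fluoride complex binding bead-coupled RGS8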
RGS16-Gao = modulators of RGS16 binding to Galphao, primary screen, biochemical, human proteins, multiplexed bead flow cytometry; bead-based flow cytometry RGS16-Galphao binding, fluorescence; actives lie on both sides; binding response (% of control), % at 10 µM; 220,000 compounds, 0.38% hits; AID 1441, 2008; call rule not given here;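 note: Galphao activated by GDP with aluminum fluoride before binding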
Target sequence (O15492 whole entry, looked up): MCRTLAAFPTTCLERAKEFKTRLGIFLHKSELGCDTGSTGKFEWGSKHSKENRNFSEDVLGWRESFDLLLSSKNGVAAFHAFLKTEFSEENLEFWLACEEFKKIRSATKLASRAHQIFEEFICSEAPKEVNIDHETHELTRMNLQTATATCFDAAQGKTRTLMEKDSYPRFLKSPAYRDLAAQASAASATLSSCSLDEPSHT
Target sequence (P09471 whole entry, looked up): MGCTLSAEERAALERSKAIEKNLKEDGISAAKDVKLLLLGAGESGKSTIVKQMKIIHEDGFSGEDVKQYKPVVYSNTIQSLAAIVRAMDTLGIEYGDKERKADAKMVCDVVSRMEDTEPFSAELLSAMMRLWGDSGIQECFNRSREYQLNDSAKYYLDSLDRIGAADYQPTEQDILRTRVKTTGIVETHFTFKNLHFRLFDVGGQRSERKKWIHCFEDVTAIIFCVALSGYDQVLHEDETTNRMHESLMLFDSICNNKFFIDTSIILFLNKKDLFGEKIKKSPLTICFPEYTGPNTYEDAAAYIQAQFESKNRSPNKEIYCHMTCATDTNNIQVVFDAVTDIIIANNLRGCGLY
RGS4-Gao reg = modulators of RGS4 binding to Galphao, primary screen, biochemical, multiplexed bead flow cytometry; binding response (% of control), % at 10 µM; AID 1415, 2008; 220,000 compounds, 0.33% hits; actives lie on both sides; Guanine nucleotide-binding protein G(o) subunit alpha (Homo sapiens), P09471; in the data active = binding response below about 49% or above about 150%; inactive = in between;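 note: fluorescent Galphao activated with aluminum fluoride binding bead-coupled RGS4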
* hit, by the source's call; ? = inconclusive; [ ] = dose if it differs, or a comment.

SMILES	RGS7-Gao	RGS8-Gao	RGS16-Gao	RGS4-Gao reg
CCC(=O)N1CCc2cc(S(=O)(=O)NC(Cc3ccccc3)C(=O)NC3CCCCC3)ccc21 (stereo not drawn)	104	107	105	104
COCCNc1ccnc2c(Cl)cccc12	104	96	77	99
Cc1c(Cc2ccc3c(c2)OCO3)sc(NC(=O)c2ccc3ccccc3c2)c1C(N)=O	35*	29*	11*	20*
O=C1NC(=O)/C(=C/c2ccc(OS(=O)(=O)c3ccc(F)cc3F)cc2)N1	?	99	96	97
N#Cc1ccccc1Sc1ccccc1N	14*	12*	0.4*	20*
COc1ccc(C(=O)OCC(=O)Nc2ccc(F)c(F)c2)cc1OC	95	94	97	92
CC1(C)CC2(CC(C)(C)N1)OC(=O)N1CCc3ccccc3C12C (stereo not drawn)	101	104	105	102
Cc1ccc(C)c(S(=O)(=O)N/N=C/c2cccnc2)c1	106	106	122	109
Cc1ccc2nc(NC(=O)c3ccc(Cl)s3)sc2c1	103	103	89	100
CN(CCN1CCc2ccccc2C1)Cc1nc(Cc2ccccc2F)no1	17*	27*	20*	28*
CC(C)c1ccc2oc(=O)cc(CN3CCN(c4ccc(F)cc4)CC3)c2c1	109	109	111	111
Cc1cccc(NC(=S)N2CCC(c3nc4ccccc4o3)CC2)c1C	42*	55*	38	48*
CCc1ccc(N2CC(C(=O)Nc3ccc(C)c(S(=O)(=O)N4CCOCC4)c3)CC2=O)cc1 (stereo not drawn)	152*[activator]	145*[activator]	168	181*[activator]
Cc1nc2ccccc2n1CC(O)Cn1c(C(F)(F)F)nc2ccccc21 (stereo not drawn)	-8.4*	7.0*	-16*	-28*
Cc1nc2c(=O)[nH]c(=S)n(C)c2nc1C	126	87	73	98
COc1ccc(Cl)cc1C(=O)NNC(=S)NC(=O)c1cc(-c2ccc(Cl)cc2)nc2ccccc12	21*	37*	19*	11*
CCOC(=O)c1c(C)c2c(n1C)CCC/C2=N\O	100	98	103	101
Cc1ccc(S(=O)(=O)NCc2ccc(C(=O)NCc3cccnc3)cc2)cc1	103	106	119	103
CCOC(=O)Cc1csc(NC(=O)NC2(C(F)(F)F)Oc3cc(Cl)c(Cl)cc3O2)n1	97	98	97	97
COc1cc(C2N(c3cccc(Cl)c3)C(=O)C3CCCN32)cc(OC)c1OC (stereo not drawn)	99	101	100	97
COc1cccc(CSc2nnc(C(F)(F)F)n2Cc2ccc(F)cc2)c1	12*	12*	0.4*	20*
O=C(Nc1ccccc1NC(=O)c1ccco1)c1ccco1	-19*	6.2*	-27*	-45*
NS(=O)(=O)c1ccc(N/N=C/c2cn(-c3ccccc3)nc2-c2ccccc2)c([N+](=O)[O-])c1	124	99	102	102
CC(C)c1ccccc1NS(=O)(=O)N(C)C	111	102	102	105
CC1CC2(CCCCC2)N2C(=O)C(=O)c3cccc1c32 (stereo not drawn)	29*	43*	28	41*
SMILES	RGS7-Gao	RGS8-Gao	RGS16-Gao	RGS4-Gao reg
Cc1cccc(C(=O)NC(NCc2ccco2)C(Cl)(Cl)Cl)c1 (stereo not drawn)	44*	57*	42	49*
CCNC(=S)N/N=C(\C)c1ccc2ccccc2c1	?	100	99	100
Nc1ccc(N2CCN(CCCCN3C(=O)C4CCCN4C3=O)CC2)cc1 (stereo not drawn)	100	100	102	97
Cc1nc2ccccc2n2c(O)c(CC(=O)O)cc12	102	98	99	101
CCCC(=O)Nc1ccc2nc(SCC(=O)Nc3nccs3)sc2c1	15*	12*	15*	21*
Nc1ccc(-c2cc(N)n(-c3ccccc3)n2)cc1	102	93	78	79
CCCS(=O)(=O)N1CCN(Cc2ccccc2OCC)CC1	101	103	102	103
CC(Oc1ccccc1)c1ccnc(N)n1 (stereo not drawn)	103	102	98	97
Cc1ccc2c(c1)sc1nc(=O)n(-c3cccc(Cl)c3)c(=O)n12	109	109	114	111
CC(C)CNC(=O)NC(=O)COC(=O)c1ccccc1Sc1ccc(C(F)(F)F)cc1[N+](=O)[O-]	105	98	95	104
OC(CN1CCCCC1)Cn1c(C(F)(F)F)nc2ccccc21 (stereo not drawn)	99	103	100	98
CCNc1nc(NC(C)C)nc(N(C#N)CC(=O)OC)n1	99	99	100	98
CC(C)CNC(=S)NNC(=O)c1csc2c1CCC(C)C2 (stereo not drawn)	100	102	106	104
O=c1c2c(nc3n1CCCCC3)sc1c(O)c(Br)ccc12	96	97	94	94
CCOc1cccc(C(=O)Nc2cccc(-c3nnc(-c4ccc(C)cc4)o3)c2)c1	143	109	341	151*[activator]
COCCN1C(=O)c2ccccc2C(C(=O)NCc2ccco2)C1c1c[nH]c2ccccc12 (stereo not drawn)	101	97	99	99
NC1=NC(=O)CC(C(=O)Nc2cccc3ccccc23)S1 (stereo not drawn)	109	115	121	107
Cc1nccnc1Sc1ccccc1	?	101	100	102
CN(C)CCNC(=S)Nc1cccc(Cl)c1	14*	12*	0.9*	22*
CSc1ncccc1C(=O)OCc1ccccc1Cl	99	100	103	100
COc1nc(Nc2ccc(C(C)=O)cc2)nc(OC)n1	149	94	239	188*[activator]
CCOC(=O)C1(c2nc(N)cs2)COC(=O)C1 (stereo not drawn)	105	104	101	103
CC1Cc2ccccc2N1C(=O)CCS(=O)(=O)c1cccs1 (stereo not drawn)	322*[activator]	148*[activator]	634	222*[activator]
CCCCN(CCCC)c1nc2ccccc2nc1C(C#N)C(=O)NCCCOC (stereo not drawn)	96	99	103	99
CN(C)CCCN(C(=O)COc1ccccc1)c1nc2ccc(F)cc2s1	?	103	104	107
SMILES	RGS7-Gao	RGS8-Gao	RGS16-Gao	RGS4-Gao reg
CC[n+]1c(/C=C2/C=C(C)CC(C)(C)C2)sc2ccc(OC)cc21	163*[activator]	115	284	181*[activator]
CC(C)(C)c1ccc(N=C2SCC(=O)N2Cc2cccs2)cc1	?	103	103	100
O=C(NCC1CCCO1)C(c1cccs1)N(Cc1cccs1)C(=O)c1ccc(-c2ccccc2)[nH]1 (stereo not drawn)	102	106	123	107
CCc1ccc(OCc2nnc(SCC(=O)N3CCN(c4ccccc4)CC3)o2)cc1	100	100	100	100
COc1ccc(-c2oc(NC(=O)CSc3nncn3C)c(C#N)c2-c2ccc(OC)cc2)cc1	102	100	102	100
Cc1ccc(N(CC(=O)NCc2cccnc2)S(C)(=O)=O)cc1C	103	99	105	107
CCCOc1ccc(C(=O)NCC(c2cccs2)N(C)C)cc1OC (stereo not drawn)	104	103	100	103
C#CCOCCOCCOCCNc1nc(N2CCOCC2)nc(N2CCN(C(=O)[C@H]([C@@H](C)CC)n3cc([C@@H](N)Cc4ccc(O)cc4)nn3)CC2)n1	96	99	95	96

Screening data as filed in PubChem.
